Experimental data reported in PubChem BioAssay AID488975 (Johns Hopkins Ion Channel Center, 2010).
Hit rate of the full screen: of about 310,000 compounds, about 2,600 (0.84%) were called active.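 The calls were made as follows: active = B-score over 3 SD under the library average, and starting fluorescence ratio not unusually high; inactive = the rest.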 The full list was thinned out, with actives kept by preference.

target: High affinity choline transporter 1 (Homo sapiens) (UniProt Q9GZV3); assay: inhibitors of human choline transporter CHT (AID 488975); details: CHT-expressing cells, membrane potential dye, choline response, at 10 µM; active compounds read low;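 as to B-score: choline stimulus applied at its EC90 after an EC20 pre-addition; B-score computed on integrated fluorescence ratio after choline addition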
Sequence (Q9GZV3 whole entry, looked up): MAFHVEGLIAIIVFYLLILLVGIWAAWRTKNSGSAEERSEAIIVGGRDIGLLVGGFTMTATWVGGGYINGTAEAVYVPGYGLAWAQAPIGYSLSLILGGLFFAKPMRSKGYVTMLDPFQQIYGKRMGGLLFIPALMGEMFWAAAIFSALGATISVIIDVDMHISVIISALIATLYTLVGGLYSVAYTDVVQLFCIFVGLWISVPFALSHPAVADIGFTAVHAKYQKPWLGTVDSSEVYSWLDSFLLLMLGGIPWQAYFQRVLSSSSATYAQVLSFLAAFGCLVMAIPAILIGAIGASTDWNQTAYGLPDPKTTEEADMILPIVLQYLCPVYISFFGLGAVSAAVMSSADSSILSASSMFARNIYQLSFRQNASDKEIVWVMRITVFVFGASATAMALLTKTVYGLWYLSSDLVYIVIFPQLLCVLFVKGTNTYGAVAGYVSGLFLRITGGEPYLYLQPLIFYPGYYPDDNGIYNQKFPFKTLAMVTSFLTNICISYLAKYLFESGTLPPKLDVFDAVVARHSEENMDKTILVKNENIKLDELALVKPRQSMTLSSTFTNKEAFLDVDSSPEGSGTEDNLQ

B-score, active:
Cc1ccc2nc(Nc3ccccc3)cc(C)c2c1 -8.75
C/C(=N\N=C(N)N)c1ccc(Cl)cc1 -9.9
COC(=O)C(C(=O)Nc1cccc(Cl)c1C)C1CCCC1 (stereo not given) -5.46
Cc1ccc(NNC(=O)c2cccs2)cc1Cl -4.98
CCN(CC)CCC(c1ccc2c(c1)OCO2)c1c(OC)cc(OC)c2c(-c3ccccc3)cc(=O)oc12 (stereo not given) -6.84
O=C(Nc1nonc1-c1ccc(Cl)cc1)c1ccco1 -5.55
CNC(=O)NC(=O)C(C)N1CCN(C/C=C/c2ccccc2)CC1 (stereo not given) -6.91
O=C(NC1C2CC3CC(C2)CC1C3)c1ccc(N2CCNCC2)c([N+](=O)[O-])c1 (stereo not given) -5.53
CCN(CC)Cc1c(C(=O)N/N=C/c2cccc(OCc3ccc(F)cc3)c2)nnn1-c1nonc1N -5.26
CC(=O)N1CCN(S(=O)(=O)c2cccc(C(=O)NC3CCC(C)CC3)c2)CC1 (stereo not given) -4.99

B-score, inactive:
O=C(Cc1ccc(S(=O)(=O)N2CCOCC2)s1)N1CCN(c2ccc(C(F)(F)F)cc2[N+](=O)[O-])CC1
N#CC1(NC(=O)COC(=O)CSc2ccc(F)cc2)CCCCC1
C=C(C)CNC(=O)c1ccc(OC2CCN(C(=O)COC)CC2)cc1
Cc1ccc(OCC(=O)OC(C)CN(C)Cc2ccccc2)cc1 (stereo not given)
CCOC(=O)N1CCN(C(=O)c2ccccc2SCC(=O)NCC2CCCCC2)CC1
CCOC(=O)C(Cc1ccccc1)NC(=O)CCC(=O)c1ccc(OC)cc1 (stereo not given)
COc1ccccc1N(C)S(=O)(=O)c1ccc(Cl)c(C(=O)Nc2ccncc2)c1
CN1CCN(S(=O)(=O)c2cccc(C(=O)O)c2)CC1
CN(C(=O)CN1C(=O)/C(=C/c2ccc(Cl)cc2)SC1=S)C1CCS(=O)(=O)C1 (stereo not given)
Cc1cccc(NC(=O)c2cccc(S(=O)(=O)N3CCCC3)c2)n1
CCc1ccc(C(=O)NNC(=O)C2CCN(c3ncnc4sc(C)c(C)c34)CC2)cc1
COc1ccc(S(=O)(=O)N(CC(=O)N/N=C/c2ccc(C(=O)O)cc2)Cc2ccccc2)cc1OC
Cc1ccc(S(=O)(=O)N2CCN(C(=O)Cc3sc(C)nc3-c3ccc(F)cc3)CC2)c(C)c1
COc1ccc(Cc2nnc(SCC(=O)N(c3ccccc3)C(C)C)n(N)c2=O)cc1
O=C(/C=C\c1cn(-c2ccccc2)nc1-c1cccs1)N1CCOCC1
CC(OC(=O)CCCOc1ccccc1)C(=O)Nc1ccc(Cl)cn1 (stereo not given)
CN(C)C1=NC[C@H](Cc2ccccc2)N1CCc1ccc(F)cc1
O=C(NCCC1CCCCN1S(=O)(=O)c1ccc(Cl)cc1)C(=O)NCc1ccco1 (stereo not given)
O=C(CN1C(=O)CSc2ncccc21)N1CCOCC1
CC(C)CN(C(=O)c1ccc2c(c1)OCO2)C1CCS(=O)(=O)C1 (stereo not given)
CC(OC(=O)c1ccc(S(=O)(=O)N2CCOCC2)cc1)c1ccccc1 (stereo not given)
O=C(C1CCN(S(=O)(=O)c2ccc(Br)s2)CC1)N1CCN(C2CCCCC2)CC1
COc1ccc(/C=C2\SC(=S)N(CCCC(=O)NC3CCCC3)C2=O)cc1OC
CCN(CC)c1ccc(NC(=O)c2ccc(=O)[nH]c2)cc1S(=O)(=O)Nc1ccc(OC)cc1
CC(C)Oc1ccc(CCC(=O)NNC(=S)NCc2ccccc2)cc1
COc1ccc(OCCCC(=O)Oc2ccc(OC)cc2)cc1
O=C(CCCn1c(SCC(=O)c2ccccc2)nc2ccccc2c1=O)NCC1CCCO1 (stereo not given)
CC(=N\NC(=O)c1cc(Br)ccc1O)/C(=N/O)C(=O)Nc1ccccc1
O=C(/C=C/c1ccc(F)cc1)Nc1cccc(S(=O)(=O)Nc2cccc(C(F)(F)F)c2)c1
CCOc1ccc(NS(=O)(=O)c2ccc(C(=O)NCC(c3ccccc3OC)N3CCCC3)cc2)cc1 (stereo not given)
CCOC(=O)C(C)N(c1ccccc1Cl)S(C)(=O)=O (stereo not given)
Cn1cccc1C(=O)NNC(=O)COc1ccc(Br)cc1
C/C(=N\NC(=O)c1cccnc1)c1ccc(-c2ccccc2)cc1
COCCCNC(=O)CN1C(=O)CSc2ccc(S(=O)(=O)N3CCOCC3)cc21
O=C(CN1CCN(c2ccc(O)cc2)CC1)Nc1cc(S(=O)(=O)N2CCOCC2)ccc1Cl
CN(C)Cc1c(C(=O)N/N=C/c2ccccc2OCc2ccc(F)cc2)nnn1-c1nonc1N
COc1ccc(NC(=O)CSc2nc(N)c(-c3ccccc3)c(=O)[nH]2)cc1
COc1ccccc1C(=O)NC(CCSC)C(=O)N1CCN(C/C=C/c2ccccc2)CC1 (stereo not given)
COCCNc1nc(N)c([N+](=O)[O-])c(N2CCCCCC2)n1
Cc1ccc(S(=O)(=O)CC(=O)Nc2c(C)n(C)n(-c3ccccc3)c2=O)cc1
